# Compound activity: PubChem BioAssay, several laboratories
# TWEAK Fn14 block: blocks TWEAK-Fn14 interaction in a reporter cell assay; actives 2% (n = 360,000); inhibition, % at 10 µM; TWEAK-stimulated Fn14 reporter cells, luciferase luminescence, 8 h; in the data active = inhibition above about 50%
# TROY signal inh: blocks TROY-dependent signaling in reporter cells | actives 0.98% (n = 360,000) | Q293 LMP1-TROYcd NF-kB luciferase reporter, 4 h | inhibition, % at 10 µM | AID 1347056;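 active = compounds whose plate-normalised and pattern-corrected inhibition of the luciferase reporter signal at the single screening dose is 50% or more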
# EBV LMP1 NFkB: reduces LMP1-driven NF-kappaB luciferase signal; inhibition, % at 12.5 µM; actives 0.69% (n = 350,000); LMP1-induced NF-kappaB luciferase reporter cells, luminescence; AID 504558; in the data active = inhibition above about 41%
# LGR2 antag: blocks bursicon-induced cAMP signaling via Drosophila LGR2. HEK293 LGR2, CRE-luciferase, bursicon-stimulated, 4 h. inhibition, % at 9.99 µM. actives 0.35% (n = 380,000);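 active = drop in luminescence signal, shown as inhibition above about 50% in the replicate tests, limit read from the data, passing the limit was not always enough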;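 note: agonist challenge used bursicon conditioned medium at about half maximal strength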
# EWS-Fli inh: blocks EWS/Fli oncoprotein-driven transcription. A673 NR0B1-luciferase reporter, viability-normalised. AID 651661. inhibition, % at 12.6 µM. actives 0.67% (n = 350,000);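 active = mean inhibition of at least 50% after viability correction, with every replicate also passing that limit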;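 note: firefly luciferase signal divided by Alamar Blue viability fluorescence both relative to DMSO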
# A number is an active result; n = inactive; u = inconclusive; x = not tested or not shown. Only some compounds are listed: those with a hit (about 2.6% of all), similar ones and a draw of the others.
SMILES,TWEAK Fn14 block,TROY signal inh,EBV LMP1 NFkB,LGR2 antag,EWS-Fli inh
O=C(C[C@H]1C=C[C@@H](NC(=O)C2CCOCC2)[C@@H](CO)O1)Nc1nccs1,x,x,x,n,n
Cc1cc(C)nc(N/C(=N\S(=O)(=O)Cc2ccccc2)Nc2ccccc2Br)n1,n,n,55,n,x
C[C@@H]1CN([C@H](C)CO)C(=O)Cc2cc(N(C)C)ccc2O[C@@H]1CN(C)C(=O)NC1CCCCC1,x,x,x,n,n
CCCCCCCCN1C(=O)[C@H](CC(=O)NCC2CCCCC2)C[C@@]2(C(=O)OCC)CCCC=C12,n,51,x,n,n
CCN1CCc2nc(NC(=O)c3ccccc3)sc2C1,85,n,n,x,x
C[C@@H]1CCCCO[C@@H](CN(C)Cc2ccc3c(c2)OCO3)[C@H](C)CN([C@H](C)CO)C(=O)c2cc(NC(=O)c3ccncc3)ccc2O1,x,x,x,n,n
N/C(=N\OC(=O)/C=C/c1ccccc1Cl)c1ccccn1,75.1,68.0,n,73.0,n
COc1ccc(C(C(=O)NC2CCCCC2)N(C(=O)CCl)c2cccc(Cl)c2)cc1 (configuration not stated),58,n,n,x,53
C(=C\c1ccccc1)/C=N/N1CCN(c2ccccn2)CC1,n,n,85,x,x
CCOC(=O)c1c(C)nc2c(C)cccn12,84,x,n,x,x
C[C@H](CO)N1C[C@H](C)[C@@H](CN(C)CC2CCCCC2)OCCCC[C@H](C)Oc2ccc(NS(=O)(=O)c3cn(C)cn3)cc2C1=O,x,x,x,n,n
CN(c1ccccc1)S(=O)(=O)c1cccc(NC(=O)c2cc(=O)c3ccccc3o2)c1,51.0,n,n,67.5,n
CCCCCCCCN1C(=O)[C@@H](CC(=O)NCC2CCCCC2)C[C@@]2(C(=O)OC)C1=C[C@H](C(C)(C)C)O[C@@H]2C,x,x,x,n,n
C[C@H](CO)N1C[C@H](C)[C@@H](CN(C)Cc2ccc(Cl)c(Cl)c2)Oc2ccc(NC(=O)Cn3cnnn3)cc2C1=O,n,n,n,n,n
COc1ccc(NS(=O)(=O)c2cc(NC(=O)c3cncc(Br)c3)ccc2OC)cc1,51.7,n,n,n,n
COc1cccc(/C=N/Nc2nccnc2Cl)c1O,65.4,n,72.3,75.6,n
O=C(Cn1nc(C(F)(F)F)c2c1CCC2)NC1CCCCC1,n,n,44,x,x
Cn1ncc2c(Nc3ccc(O)cc3)nc(Cl)nc21,n,n,n,n,n
CCOC(=O)c1c(C)[nH]c(C(=O)N/N=C/c2cc([N+](=O)[O-])ccc2O)c1C,77,77,n,n,n
Cc1cc(O)c(C(=O)/C=C/c2ccc(Cl)cc2)c(=O)o1,n,n,n,n,n
C[C@H]1CN([C@@H](C)CO)C(=O)c2cc(-c3cccc(C#N)c3)cnc2O[C@H]1CN(C)C(=O)C1CCC1,x,x,x,n,n
Cc1ccc(S(=O)(=O)N2[C@@H](c3ccc(Br)cc3)C(C(=O)O)=CC[C@H]2c2ccc(Cl)c(Cl)c2)cc1,n,62.0,n,n,n
CC1(C)Cc2ccccc2C(/C(=N\Nc2cccc(Cl)c2)C(N)=O)=N1,55.6,n,n,n,x
CN(C)c1ccc(/C=C/c2nc3ccccc3c(=O)[nH]2)cc1,87.7,69.7,48.1,90.7,78.8
O=C(C1CC1)N1CC2(C1)[C@H](c1ccccc1)[C@H](CO)N2CCC(F)(F)F,x,x,x,n,n
SMILES,TWEAK Fn14 block,TROY signal inh,EBV LMP1 NFkB,LGR2 antag,EWS-Fli inh
O=C(CN1CCN(S(=O)(=O)c2ccc(F)cc2)CC1)Nc1cccc(C(F)(F)F)c1,n,n,74,n,x
C[C@@H]1CN([C@H](C)CO)C(=O)c2cc(NC(=O)CCCN(C)C)ccc2O[C@H]1CN(C)C,x,x,x,n,n
O=C(Nc1ncc([N+](=O)[O-])s1)c1ccc2c(c1)OCO2,103,84,55,91,n
CCc1ccc2[nH]c(=O)c(CN(CCCN3CCOCC3)C(=O)Nc3ccccc3)cc2c1,n,62,n,x,x
O=C(C1CCN(S(=O)(=O)c2cccc3cccnc23)CC1)N1CCN(c2ccc(Cl)cc2)CC1,50.7,n,n,n,n
CCC(=O)Nc1ccc2c(c1)C(=O)N(C)C[C@H](OC)[C@H](C)CN(C(C)=O)[C@@H](C)CO2,x,x,x,n,n
O=C(Nc1nnc(Cc2c[nH]c3ccccc23)s1)c1ccc(Cl)cc1Cl,65,n,n,x,n
O=c1oc2cc(OCc3c(F)cccc3Cl)ccc2cc1-c1ccccn1,n,n,n,x,x
O=C1C2C(C(=O)N1/N=C/c1ccc([N+](=O)[O-])o1)C1C=CC2C12CC2 (configuration not stated),n,n,n,n,x
COC(=O)C[C@H]1CC[C@H]2[C@@H](COc3ccc(NC(=O)Nc4ccc(C)cc4)cc3C(=O)N2C)O1,x,x,x,n,n
Cc1ccc(NC(=O)CSc2nsc(SCC(=O)Nc3ccc(C)cc3C)c2C#N)c(C)c1,n,n,n,n,n
Fc1ccc(CSc2nncn2NCc2ccccc2)cc1,76.8,n,n,x,x
Cc1cc(C(=O)C(C)OC(=O)c2ccc(NC(=O)CC#N)cc2)c(C)n1-c1ccccc1 (configuration not stated),64.0,n,n,n,n
COc1ccc(OC)c(NC2c3ncccc3C(=O)N2Cc2ccco2)c1 (configuration not stated),n,n,n,n,n
S=C(NCC1CCCCC1)Nc1ccc(Oc2ccccc2)cc1,n,n,47.7,n,n
O=C(Nc1ccccc1)N1C[C@H]2[C@@H](c3ccccc31)[C@@H](CO)N2Cc1ccccc1Cl,x,x,x,n,n
C[C@@H]1CN([C@H](C)CO)C(=O)c2cc(NC(=O)Nc3ccccc3)ccc2O[C@H]1CN(C)Cc1ccc(C(=O)O)cc1,x,x,x,n,n
COc1ccc(S(=O)(=O)/N=C2\C=C(Nc3ccc(O)cc3)C(=O)c3ccccc32)cc1,101,n,74,101,52
O=[N+]([O-])c1ccc(NC(=S)N2CCN(c3ccccc3)CC2)cc1,56,n,n,n,x
N/C(=N\OC(=O)/C=C/c1ccc(Br)cc1)c1ccccn1,66.2,52.1,n,u,x
COc1ccc(NC(=O)c2ccc(-c3ccc(-c4noc(C)n4)cc3C)cc2)cc1N1CCN(C)CC1,n,n,n,104,n
O=C(C[C@H]1C[C@@H]2c3cc(NC(=O)Nc4ccccc4F)ccc3O[C@@H]2[C@H](CO)O1)NC1CCCCC1,x,x,x,n,n
CCCCc1nnc(NC(=O)c2ccc(S(=O)(=O)N3CCOCC3)cc2)s1,n,n,n,n,n
CN1CCN(C(=O)C[C@@H]2CC[C@H](NS(=O)(=O)c3cccc(F)c3)[C@H](CO)O2)CC1,x,x,x,n,n
